A number with no mark means an inactive call.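 How the source made its calls: active = AUC reduced over 20% with Padj below 0.05 in at least 2 of 3 replicates; inactive = otherwise.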
Key:
Test in all cases: growth AUC relative to DMSO control (median of replicates) (fraction); higher = more growth (less inhibition), active = hit call of the paper
Conditions in all cases: 20 µM; 24 h
[1] = system: Akkermansia muciniphila
Method in brief: (§1)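 Hourly OD600 readings over 24 h tracked anaerobic gut bacterial monocultures grown at 37 °C in mGAM from OD600 0.05 with 20 µM compound (1% DMSO). After the minimum OD was set to 0, area under the growth curve was normalised to the plate median of solvent-only wells, or to row and column medians on the industrial chemical plate. Values are medians of three biological replicates grown on separate days.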

[2] = system: Bacteroides caccae
Method in brief: as §1

[3] = system: Bacteroides clarus
Method in brief: as §1

[4] = system: Bacteroides dorei
Method in brief: as §1

[5] = system: Bacteroides stercoris
Method in brief: as §1

[6] = system: Bacteroides thetaiotaomicron
Method in brief: as §1

[7] = system: Bacteroides uniformis
Method in brief: as §1

[8] = system: Bifidobacterium longum subsp. longum
Method in brief: as §1

[9] = system: Clostridium difficile
Method in brief: as §1

[10] = system: Collinsella aerofaciens
Method in brief: as §1

[11] = system: Coprococcus comes
Method in brief: as §1

[12] = system: Escherichia coli ED1a
Method in brief: as §1

[13] = system: Escherichia coli IAI1
Method in brief: as §1

[14] = system: Eubacterium rectale
Method in brief: as §1

[15] = system: Fusobacterium nucleatum subsp. animalis
Method in brief: as §1

[16] = system: Lactobacillus gasseri
Method in brief: as §1

[17] = system: Lactobacillus paracasei
Method in brief: as §1

[18] = system: Odoribacter splanchnicus
Method in brief: as §1

[19] = system: Parabacteroides distasonis
Method in brief: as §1

[20] = system: Parabacteroides merdae
Method in brief: as §1

Row | Structure (SMILES) | growth AUC [1] | growth AUC [2] | growth AUC [3] | growth AUC [4] | growth AUC [5] | growth AUC [6] | growth AUC [7] | growth AUC [8] | growth AUC [9] | growth AUC [10] | growth AUC [11] | growth AUC [12] | growth AUC [13] | growth AUC [14] | growth AUC [15] | growth AUC [16] | growth AUC [17] | growth AUC [18] | growth AUC [19] | growth AUC [20]
1 | CC(C)N(C(=O)CS(=O)CC(=O)O)c1ccc(F)cc1 (stereo not given) | 0.994 | 0.965 | 0.94 | 0.969 | 0.988 | 0.987 | 0.958 | 1.03 | 1.01 | 1 | 0.957 | 1 | 0.941 | 0.829 | 0.969 | 1.01 | 0.97 | 1.06 | 1.08 | 0.977
2 | CCc1cccc(CC)c1N(COC)C(=O)CS(=O)(=O)[O-].[Na+] | 1.02 | 0.953 | 1.01 | 0.989 | 1.07 | 0.876 | 0.996 | 1.04 | 1.07 | 0.966 | 0.971 | 0.979 | 0.987 | 1.02 | 1.07 | 1.05 | 1.02 | 1.01 | 1 | 1.01
3 | O=C1NCC[n+]2ccccc21.[Br-] | 1.13 | 0.985 | 1.01 | 0.761 | 0.984 | 0.972 | 1.02 | 0.972 | 1.01 | 0.97 | 1.02 | 0.966 | 0.978 | 1.07 | 0.908 | 0.882 | 0.961 | 0.968 | 0.923 | 0.972
4 | O=C(O)[C@@H](S)[C@@H](S)C(=O)O | 1.14 | 1.01 | 1.05 | 1.01 | 1.17 | 1.04 | 1.04 | 1.02 | 1.01 | 1.02 | 1.03 | 1.02 | 1.03 | 1.18 | 1.05 | 0.993 | 1.02 | 0.985 | 1.04 | 1.04
5 | Nc1cccc(O)c1 | 0.979 | 1.03 | 1.02 | 1 | 0.939 | 1.03 | 1.03 | 1.06 | 1.03 | 0.998 | 1.06 | 1.01 | 1.01 | 0.984 | 1 | 1.04 | 0.94 | 0.975 | 0.993 | 1
6 | Oc1ccc2nc(-c3cscn3)[nH]c2c1 | 0.877 | 1.07 | 0.955 | 0.997 | 0.98 | 0.985 | 0.982 | 1.01 | 0.988 | 1.01 | 0.994 | 0.988 | 0.974 | 1.01 | 0.975 | 0.869 | 0.997 | 1.01 | 1.02 | 0.958
7 | CC(C)(C)Nc1nc(N)nc(Cl)n1 | 1.06 | 0.991 | 0.997 | 0.993 | 0.991 | 0.979 | 0.962 | 0.982 | 0.997 | 0.998 | 0.999 | 1.03 | 0.998 | 0.979 | 1 | 0.974 | 0.987 | 0.995 | 1.02 | 0.97
8 | CC(C)CCCCCOC(=O)C(C)Oc1ccc(Cl)cc1Cl (stereo not given) | 1.14 | 1 | 1.03 | 0.954 | 0.966 | 1.04 | 0.992 | 0.969 | 1.06 | 1.02 | 1.01 | 0.979 | 1.02 | 1.21 | 1.06 | 0.817 | 0.962 | 0.814 | 0.925 | 0.9
9 | O=C1NCCN1 | 1.15 | 1.02 | 1.02 | 1.06 | 1.18 | 1.02 | 0.978 | 1.04 | 0.993 | 1.02 | 1.04 | 1.05 | 1.06 | 1.01 | 1.03 | 0.984 | 0.904 | 1.04 | 1.02 | 1.04
10 | CNc1nc(NC(C)C)nc(SC)n1 | 0.806 | 1.04 | 0.972 | 0.989 | 0.913 | 1.01 | 0.957 | 0.862 | 1.01 | 0.986 | 0.962 | 1 | 0.988 | 0.879 | 0.922 | 1.18 | 1.05 | 0.984 | 0.985 | 0.993
11 | CCCOC(=O)c1ccc(C(=O)OCCC)nc1 | 1.06 | 1.01 | 0.99 | 1.04 | 0.94 | 1.02 | 0.99 | 1.05 | 0.99 | 0.967 | 1.05 | 1 | 1 | 1.03 | 0.944 | 0.966 | 0.861 | 1.07 | 1 | 0.986
12 | CCCOC(=O)NCCCN(C)C | 0.994 | 1.01 | 1.03 | 1 | 0.98 | 1.02 | 1 | 1.02 | 0.987 | 0.975 | 0.979 | 1.02 | 0.979 | 0.952 | 0.984 | 0.951 | 1.04 | 1.01 | 0.989 | 0.977
13 | CCCN(CCOc1c(Cl)cc(Cl)cc1Cl)C(N)=O | 0.911 | 0.899 | 0.959 | 0.935 | 0.98 | 0.961 | 0.894 | 0.971 | 0.987 | 0.993 | 1 | 1.01 | 0.985 | 1 | 0.935 | 0.946 | 0.851 | 0.978 | 0.949 | 0.977
14 | COC(=O)c1c(Cl)nn(C)c1S(=O)(=O)NC(=O)Nc1nc(OC)cc(OC)n1 | 0.984 | 1.04 | 1.07 | 1.02 | 1 | 0.991 | 1 | 1.06 | 1 | 1.02 | 1 | 1.01 | 1.01 | 1 | 1.09 | 0.882 | 1.03 | 0.999 | 1.01 | 0.99
15 | CCOc1ccc(NC(=O)OC(C)C)cc1OCC | 1.08 | 0.95 | 1.02 | 0.928 | 1.2 | 0.844 | 0.938 | 1.05 | 0.971 | 0.974 | 0.942 | 1.01 | 1.04 | 1.21 | 1.09 | 0.99 | 0.835 | 0.722 (active) | 0.989 | 0.998
16 | CCCCCCCCCC[N+](C)(C)Cc1ccccc1.[Cl-] | 0.987 | 0.962 | 0.987 | 0.979 | 1.21 | 0.996 | 0.896 | 0.866 | 0.921 | 0.848 | 0.9 | 1 | 0.969 | 0.91 | 1.02 | 0.712 | 1.06 | 0.926 | 0.847 | 0.91

From the supplement of paper PMC12669032
